aSyn yeast inh: inhibitors of alpha-synuclein toxicity in yeast | Potency, µM (titrated, usually from 46.1 µM), inactives show top-dose growth rescue (activation), actives largely listed as activators | Yeast expressing alpha-synuclein, growth rescue, BacTiter-Glo, 24 h | actives 0.14% (n = 370,000) | AID 652106; note: % of control where 0% means no effect; nearly all actives have a fitted effect of over 65% in size
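Readout is rescue of growth in alpha-synuclein-expressing yeast, so inhibitors of toxicity appear as activators. Growth after 24 hr at 30 deg C in galactose medium is quantified by luminescence.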
Abeta rescue: compounds reversing amyloid beta toxicity in yeast; actives 0.063% (n = 410,000); Potency, µM (doses to about 46.1 µM), usual class: activators; yeast expressing A-beta42, growth rescue, OD600, 48 h; response scale: 0% DMSO, 100% iron-clioquinol control; note: nearly all actives have a fitted effect of over 55% in size
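Yeast A-beta toxicity model in growth medium with pinned compounds, 48 h at 30 C; growth read as absorbance at 600 nm. Normalized to FeCl3/clioquinol equimolar mix (positive) and DMSO (negative).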
TDP-43 yeast inh: rescues yeast growth from TDP-43 toxicity | AID 652104 | TDP-43 expressing yeast growth rescue, BacTiter-Glo, 24 h | actives 1.8% (n = 410,000) | Potency, µM (highest dose often 46.1 µM), without a hit: at the highest dose growth rescue (activation), hits mostly activators; note: % of control where 0% means no effect; nearly all actives have a fitted effect of over 50% in size
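Luminescence from BacTiter-Glo reports growth of TDP-43-expressing yeast after 24 hr at 30 deg C with compound. Cells were raffinose-pregrown to mid-log, then seeded in galactose medium at OD600=0.02.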
FUS suppressor: rescues growth of FUS-expressing yeast; S. cerevisiae FUS-expressing, growth rescue, OD600, 24 h; Potency, µM (titrated, usually from 76.6 µM), hits mostly activators; actives 0.24% (n = 390,000); AID 1347120;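 note: plate controls were DMSO vehicle for no effect and reference control for full effect; nearly all actives have a fitted effect of over 55% in size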
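Restored growth of FUS-toxic S. cerevisiae, read as 600 nm absorbance after 24 h at 30C in galactose medium (starting OD 0.005). Controls CP55940 and DMSO.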
* = called active by the depositor; i = inactive; ? = inconclusive; nt = no result shown; [ ] = another dose, or the depositor's remark. Sampled rows, rich in hits. Any-hit rate of the full collection: about 2.1%. Calls come from the whole dose curve; as a rule, active = well fitted curve in the direction sought with a large enough effect; inconclusive = small, poorly fitted or top-dose-only effect, or another doubt; inactive = no such curve, though single readings can be large; an effect the other way counts as inactive or inconclusive. Potency is the fitted concentration of half-maximal effect.

SMILES	aSyn yeast inh	Abeta rescue	TDP-43 yeast inh	FUS suppressor
COCCNC(=O)c1cc2sccc2n1C	-8%	i	15%	i
Oc1ccc2ccccc2c1C=NN1CCN(Cc2ccc(Cl)cc2)CC1	nt	nt	nt	i
COc1ccc(Br)cc1/C=C/C(=O)Nc1ccc(C)cc1	-16%	i	16µM*	i
CC(C)C1N=C(NC(=O)OCc2ccccc2)NC1=O (stereo unspecified) (tested in a mixture with another compound)	nt	nt	nt	i
CCN1C(=O)[C@H]2[C@@H](c3ccc(-c4ccc(C(C)=O)cc4)c(OC)c3)N3CCCC[C@@]3(C(=O)OC)[C@H]2C1=O	?	i	14µM*	?
C=CCN(CC=C)C(=S)NC(=O)c1ccc(OC)cc1	-10%	i	26%	i
C/C(=N\NC(=O)c1cc2ccccc2cc1O)c1ccccn1	10µM*	?	-26%	i
O=C(CSc1nc2cc(Cl)ccc2s1)NCC1CCCO1 (stereo unspecified)	8%	i	20µM*	i
CCc1ccccc1-n1c(C)nc2cc(C(=O)NCCc3ccc(Cl)cc3)ccc21	nt	i	32µM*	?
NC(=S)N=Nc1c(O)n(Cc2ccccc2)c2ccccc12	-7%	i	-16%	i
CNc1ccccc1/C(O)=C(\C#N)C(=O)NCc1cccs1	nt	nt	nt	i
COc1ccc(CN(CCCN)c2ccc(Br)cn2)cc1	-3%	nt	nt	nt
COc1cccc2cc(C(=O)Nc3ccc(CC(=O)O)cc3)c(=O)oc12	-17%	i	25%	i
Cc1nc(C(=O)Nc2cc(F)cc(Cl)c2)sc1C1(C)CC(c2ccccc2)=NO1 (stereo unspecified)	1%	i	13µM*	?
Cc1ccc(OCC(=O)Nc2cc(-c3cccc(C)c3)nn2-c2ccccc2)cc1	nt	i	16%	i
COCc1cc(C)nc2sc(C(=O)N3CCN(c4ccccc4)CC3)c(N)c12	2%	i	20µM*	i
O=C(CCc1ccccc1-c1ccccc1CCNC(=O)c1ccc(F)c(F)c1)NCc1ccccc1	nt	nt	nt	i
CC(C)(C)n1nc(-c2ccc(Cl)cc2)c2c(N)ncnc21	2.5µM*	i	-46%	i
COc1ccc(OC)c(NS(=O)(=O)c2ccc(Br)s2)c1	nt	i	22µM*	i
O=[N+]([O-])c1nn(-c2ccc3c(c2)OCCO3)n(O)c1=NCc1ccc(F)cc1Cl	-1%	i	22µM*	i
NCC1OC(O[C@H]2[C@H](O)[C@@H](OC3C(O)C(N)CC(N)C3OC3OC(CO)C(O)C(O)C3N)O[C@@H]2CO)C(N)C(O)C1O (stereo partly specified)	-10%	nt	nt	nt
Nc1nc(-c2ccccc2)c(-c2ccccc2)s1	0%	i	18%	i
CCOC(=O)Cc1csc(NC(=O)COc2ccc3c(c2)CCC3)n1	-24%	?	16µM*	i
CCN(CC)C(=O)CCCOc1ccc(Cl)cc1Cl	16%	i	13µM*	i
COc1ccc(-n2nnnc2SCC(=O)NCCc2ccccc2)cc1OC	-1%	i	-14%	i
SMILES	aSyn yeast inh	Abeta rescue	TDP-43 yeast inh	FUS suppressor
COc1ccc(NC(=O)c2ccc3ncsc3c2)cc1	-27%	?	7.1µM*	i
CC(=O)c1c(C)[nH]c(C(=O)Nc2ccccc2C)c1C	nt	nt	nt	i
Cn1nc(C(=O)Nc2cccc(C(F)(F)F)c2)c2ccccc2c1=O	9%	i	11µM*	nt
O=C(c1ccncc1F)N1CCC(n2nnc3ncccc32)CC1	nt	nt	nt	i
Cc1ccccc1-c1cc(C(=O)Nc2sc(C)c(C)c2C(N)=O)c2ccccc2n1	-18%	i	22µM*	i
Cc1ccc(-c2nc(C)sc2CC(=O)OCC(=O)Nc2ccc(F)c(Cl)c2)cc1	-6%	?	25µM*	i
CC(C)Cn1c(-c2csc3ccccc23)n[nH]c1=S	8%	i	0%	nt
COc1ccc([C@H]2CC(=O)C=C(c3cc(C)ccc3F)C2)cc1	?	?	20µM*	?
O=C(c1ccc(CS(=O)c2ccccc2Cl)o1)N1CCN(c2ccccc2)CC1 (stereo unspecified)	0%	i	?	i
Fc1ccc(NCc2cccn2-c2nnc(N3CCOCC3)s2)cc1	26%	i	26%	i
COC(=O)c1ccc(OCC2c3cc(OC)c(OC)cc3CCN2C(=O)Cc2ccccc2)cc1 (stereo unspecified)	1%	i	20µM*	?
CNC(=O)[C@@H]1CC=C[C@@H]2CCN(c3ccccc3)C(=O)[C@@H]21	nt	nt	nt	i
Cc1ccccc1N1CCN(S(=O)(=O)c2ccccc2)CC1	6%	i	13µM*	i
COc1ccc(Nc2nc(N)nc(CSC(=S)N3CCCCC3)n2)cc1	2%	i	20%	i
Cc1nc([N+](=O)[O-])c(Br)n1CC(=O)c1ccc2ccccc2c1	1%	i	16µM*	14µM*
COC(=O)CCC(=O)Nc1sc(Cc2ccccc2)c(C)c1C(N)=O	-6%	i	-22%[0.397 µM]	i
O=C1CCC[C@H]2C[C@H](NCc3ccc(Cl)cc3)CC[C@]23CCCN13	nt	nt	nt	i
Cc1ccc(S(=O)(=O)N2CCN(c3ncnc4sccc34)CC2)cc1C	7%	i	11µM*	i
CCN1CCCCC(NC(=O)c2ccccc2)C1=O (stereo unspecified)	nt	nt	nt	i
CS(=O)(=O)Nc1ccccc1C(=O)OCC(=O)N1CCC(c2ccccc2)=N1	-10%	i	25µM*	?
O=C(NCCN1C(=O)C2C3C=CC(C3)C2C1=O)c1cc(F)cc(F)c1 (stereo unspecified)	nt	nt	nt	i
COc1ccc(C)c2sc(N3CCN(C(=O)c4ccco4)CC3)nc12	nt	i	22µM*	i
O=C(Oc1coc(CSc2ncccn2)cc1=O)c1ccc([N+](=O)[O-])cc1	nt	nt	nt	i
OCc1cn(-c2ccccc2)nc1-c1cccnc1	0%	i	8%	i
Cc1ccc(S(=O)(=O)Cc2nc(-c3ccc(C(=O)NCc4ccccc4)cc3)oc2C)cc1	nt	i	10%	i
SMILES	aSyn yeast inh	Abeta rescue	TDP-43 yeast inh	FUS suppressor
CC(=O)C(C)Oc1ccc2c3c(c(=O)oc2c1C)CCCC3 (stereo unspecified)	2%	i	20µM*	i
c1ccc(-c2cc(CSc3nc4ccccc4[nH]3)on2)cc1	3%	i	20µM*	i
CCCCOc1ccc(NC(=O)Nc2nnc(C)s2)cc1	1.3µM*	i	7%	i
CCN(CC)S(=O)(=O)c1ccc(C(=O)OCn2nnc3ccccc3c2=O)cc1	3.2µM*	i	0%	i
Cc1cc(C(=O)OCn2nnc3ccccc3c2=O)c(C)o1	21%	?	14µM*	i
CC(=O)N1CCc2nc3sc(C(=O)c4ccc(F)cc4)c(N)c3c(C(F)(F)F)c2C1	nt	i	28µM*	i
Cc1ccc(OCC(=O)NCCCNC(=O)c2cnccn2)cc1C	0%	i	-14%	i

Assay outcomes deposited in PubChem BioAssay by National Center for Advancing Translational Sciences (NCATS).
